PubChem BioAssay (Tox21)
Where “and” joins values, the source holds several entries; their conditions need not be identical. Equal values may be shown once. Inconclusive results are not listed. Some compounds were tested as several samples or in several runs, with calls that do not always agree. Calls of active or inactive are those of the source. Unless noted, the call rests on the fitted dose curve; in most records, active means well fitted curve in the direction sought with a large enough effect in the repeat runs; inconclusive means weak or mixed curves; inactive means no such curve, though single readings can be large; an effect the other way counts as inactive or inconclusive.

Assays:
[1] = qHTS assay to identify small molecule antagonists of the glucocorticoid receptor (GR) signaling pathway - cell viability counter screen (AID 720693); further: nearly all actives have a fitted effect of over 55% in size; further: potency means the concentration at half of the fitted maximal effect
[2] = qHTS assay for identifying genotoxic compounds that show differential cytotoxicity against isogenic chicken DT40 cell lines with known DNA damage response pathways - wild type cell line (AID 743012); further: nearly all actives have a fitted effect of over 60% in size; further: potency means the concentration at half of the fitted maximal effect
Procedure, shortened: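 Luminescent ATP viability signal (CellTiter-Glo, 30 min RT) recorded after wild type DT40 cells were incubated with compounds for 40 h at 37 C/5% CO2.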

[3] = qHTS assay for identifying genotoxic compounds that show differential cytotoxicity against isogenic chicken DT40 cell lines with known DNA damage response pathways - Rev3 mutant cell line (AID 743014); further: nearly all actives have a fitted effect of over 55% in size; further: potency means the concentration at half of the fitted maximal effect
[4] = qHTS assay to identify small molecule antagonists of the androgen receptor (AR) signaling pathway - cell viability counter screen (AID 743033; further: nearly all actives have a fitted effect of over 45% in size; further: potency means the concentration at half of the fitted maximal effect)
[5] = qHTS assay to identify small molecule antagonists of the androgen receptor (AR) signaling pathway using the MDA cell line - cell viability counter screen (AID 743041; further: nearly all actives have a fitted effect of over 45% in size; further: potency means the concentration at half of the fitted maximal effect)
Procedure, shortened: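 Viability read by CellTiter-Fluor fluorescence in the same wells as the antagonist screen, added after 15.5 h of a 16 h, 37C exposure. Human breast carcinoma MDA-kb2 AR-luc cells, compounds co-dosed with agonist R1881.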

[6] = qHTS assay for identifying genotoxic compounds that show differential cytotoxicity against isogenic chicken DT40 cell lines with known DNA damage response pathways - Rad54/Ku70 mutant cell line (AID 743015); further: nearly all actives have a fitted effect of over 60% in size; further: potency means the concentration at half of the fitted maximal effect
[7] = target: Androgen receptor (Homo sapiens) (UniProt P10275); test: qHTS assay to identify small molecule agonists of the androgen receptor (AR) signaling pathway (AID 743036; active means well fitted activation curve with a large enough effect in the signal ratio in the repeat runs, with a control signal flat, not every such curve was filed as active; the % refers to the signal ratio)
Sequence of Androgen receptor (Homo sapiens) (P10275 whole entry, looked up): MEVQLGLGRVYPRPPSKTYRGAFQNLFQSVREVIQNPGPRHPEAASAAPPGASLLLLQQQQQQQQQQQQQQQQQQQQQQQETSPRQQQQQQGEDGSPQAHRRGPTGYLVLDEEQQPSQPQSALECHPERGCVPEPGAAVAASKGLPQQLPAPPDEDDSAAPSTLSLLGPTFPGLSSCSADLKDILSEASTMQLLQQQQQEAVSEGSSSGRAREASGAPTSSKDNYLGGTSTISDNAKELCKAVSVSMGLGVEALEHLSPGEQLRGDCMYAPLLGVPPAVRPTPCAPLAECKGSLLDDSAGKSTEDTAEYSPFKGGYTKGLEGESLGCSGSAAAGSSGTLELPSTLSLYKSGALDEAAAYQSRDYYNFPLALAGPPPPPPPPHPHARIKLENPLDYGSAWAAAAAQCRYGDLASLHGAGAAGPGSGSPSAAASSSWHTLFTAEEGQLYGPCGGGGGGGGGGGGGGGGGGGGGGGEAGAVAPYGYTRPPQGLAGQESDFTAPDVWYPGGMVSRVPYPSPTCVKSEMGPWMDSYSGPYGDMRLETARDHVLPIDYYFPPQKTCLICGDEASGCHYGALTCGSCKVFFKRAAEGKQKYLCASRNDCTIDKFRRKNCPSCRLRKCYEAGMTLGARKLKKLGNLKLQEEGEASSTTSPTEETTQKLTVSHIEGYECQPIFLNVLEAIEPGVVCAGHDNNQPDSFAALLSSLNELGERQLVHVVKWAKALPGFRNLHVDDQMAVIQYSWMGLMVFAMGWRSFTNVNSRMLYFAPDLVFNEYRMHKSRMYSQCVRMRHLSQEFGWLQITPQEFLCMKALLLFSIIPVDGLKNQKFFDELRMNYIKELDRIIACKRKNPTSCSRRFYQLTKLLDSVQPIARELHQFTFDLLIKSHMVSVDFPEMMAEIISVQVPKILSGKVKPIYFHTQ
Procedure, shortened: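 HEK293 cells stably carrying a UAS-driven beta-lactamase reporter (GeneBLAzer AR-UAS-bla-GripTite) were plated at 2,000 cells/well, rested 4 h at 37C, then exposed to compounds in DMSO for 16 h. LiveBLAzer B/G FRET substrate was added for 2 h at room temperature; fluorescence read.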

[8] = target: Androgen receptor (Homo sapiens) (UniProt P10275); test: qHTS assay to identify small molecule agonists of the androgen receptor (AR) signaling pathway using the MDA cell line (AID 743040; further: nearly all actives have a fitted effect of over 20% in size)
Procedure, shortened: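 Luciferase agonist assay: 16 h compound exposure at 37C without CO2 in MDA-kb2 AR-luc cells, whose MMTV promoter responds to both AR and GR. Luminescence measured after 30 min room-temperature incubation with ONE-Glo.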

[9] = target: Androgen receptor (Homo sapiens) (UniProt P10275); test: qHTS assay to identify small molecule antagonists of the androgen receptor (AR) signaling pathway (AID 743035; active means well fitted inhibition curve with a large enough effect in the signal ratio in the repeat runs, not every such curve was filed as active; the % refers to the signal ratio; further: potency means the concentration at half of the fitted maximal effect)
Procedure, shortened: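 Quantitative HTS of the Tox21 10K library used HEK293 AR-UAS-bla cells stimulated with R1881 alongside compound for 16 h at 37C, followed by beta-lactamase FRET detection (LiveBLAzer B/G, 2 h, RT).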

[10] = target: Androgen receptor (Homo sapiens) (UniProt P10275); test: qHTS assay to identify small molecule antagonists of the androgen receptor (AR) signaling pathway using the MDA cell line (AID 743042; further: nearly all actives have a fitted effect of over 55% in size; further: potency means the concentration at half of the fitted maximal effect)
Procedure, shortened: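 Antagonist mode: compounds plus R1881 agonist added to MDA-kb2 AR-luc cells, incubated 16 h at 37C. Luciferase reporter luminescence quantified, with multiplexed CellTiter-Fluor readout for cell viability.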

Row | SMILES | Potency [1] | Potency [2] | Potency [3] | Potency [4] | Potency [5] | Potency [6] | Potency [7] | Potency [8] | Potency [9] | Potency [10]
1 | CCCCCCCCOc1ccccc1C(=O)Nc1ccc(C(=O)OCC[N+](C)(CC)CC)cc1 | 23.9 µM (active) | 11.9 µM (active) | 23.7 µM (active) | inactive | inactive |  |  |  |  | 
2 | O=C1c2c(O)ccc(Nc3ccc(CCO)cc3)c2C(=O)c2c([N+](=O)[O-])ccc(O)c21 | inactive | 61.1 µM (active) | 61.1 µM (active) |  | inactive | 27.3 µM (active) | inactive | inactive |  | 
3 | CCCC(C)c1ccccc1O (stereo not drawn) | inactive | 48.6 µM (active) | 24.3 µM (active) |  | inactive | 61.1 µM (active) |  |  |  | 
4 | Cc1cccc(CN2CCN(C(c3ccccc3)c3ccc(Cl)cc3)CC2)c1 (stereo not drawn) | inactive | 9.02 µM (active) | 5.07 µM (active) |  | inactive | 9.02 µM (active) |  |  |  | 
5 | N=C1N=C(N)c2ccccc21 | inactive | 17.2 µM (active) | 17.2 µM (active) |  | inactive | 17.2 µM (active) |  |  |  | 
6 | CCCCCCCC/C=C/CCCCCCCC1=NCCN1CCO | 49 µM (active) | 12.2 µM (active) | 13.7 µM (active) |  | inactive | 13.7 µM (active) |  | inactive | 49 µM (active) | inactive
7 | CCC1=C[C@@H]2CN(C1)Cc1c([nH]c3ccccc13)[C@@](C(=O)OC)(c1cc3c(cc1OC)N(C)[C@H]1[C@@](O)(C(=O)OC)[C@H](OC(C)=O)[C@]4(CC)C=CCN5CC[C@]31[C@@H]54)C2 | inactive | 0.075 µM (active) | 0.0841 µM (active) |  | inactive | 0.119 µM (active) |  |  |  | 
8 | CC(C)(C)c1ccc(C(=O)O)cc1 | inactive | inactive | inactive |  | inactive | inactive |  |  |  | 
9 | CCCCCCCCCCCCCC[P+](CCCC)(CCCC)CCCC (tested in a mixture with another compound) | 8.76 µM (active) | 0.388 µM (active) | 0.218 µM (active) |  | 5.48 µM (active) | 0.218 µM (active) |  | inactive | 1.75 µM (active) | 3.46 µM (active)
10 | Cc1cccc2c1cc1ccc3cccc4ccc2c1c34 | inactive | inactive | inactive |  | inactive | inactive |  |  |  | 
11 | Cc1c(C)c2c(c(C)c1O)CCC(C)(COc1ccc(CC3SC(=O)NC3=O)cc1)O2 (stereo not drawn) | inactive | 10.6 µM (active) and 17.2 µM (active) | 26.6 µM (active) and 15.4 µM (active) | inactive and 24.5 µM (active) | inactive |  |  | inactive |  | 
12 | C[C@@H](NCCCc1cccc(C(F)(F)F)c1)c1cccc2ccccc12 | 13.4 µM (active) | 5.31 µM (active) | 5.96 µM (active) |  | inactive | 5.96 µM (active) |  | inactive |  | 
13 | Fc1ccc([C@@H]2CCNC[C@H]2COc2ccc3c(c2)OCO3)cc1 | inactive | 3.76 µM (active) | 7.5 µM (active) |  | 18.8 µM (active) | 7.5 µM (active) |  | inactive | 13.4 µM (active) | 21.1 µM (active)
14 | CCOC(=O)O[C@]1(C(=O)OCCl)CC[C@H]2[C@@H]3CCC4=CC(=O)C=C[C@]4(C)[C@H]3[C@@H](O)C[C@@]21C | inactive | inactive | inactive | inactive | inactive |  |  |  |  | 
15 | O=C1CCCCCN1SSN1CCCCCC1=O | inactive | 13.7 µM (active) | 19.3 µM (active) |  | inactive | 15.4 µM (active) |  |  |  | 
16 | O=C1Cc2cc(CCN3CCN(c4nsc5ccccc45)CC3)c(Cl)cc2N1 | inactive | 21.1 µM (active) and 10.6 µM (active) | 33.5 µM (active) and 26.6 µM (active) |  | inactive | 18.8 µM (active) and 9.44 µM (active) |  |  |  | 
17 | CC1=C(C(=O)OC(C)C)C(c2cccc([N+](=O)[O-])c2)C(C(=O)OC2CN(C(c3ccccc3)c3ccccc3)C2)=C(N)N1 (stereo not drawn) | 8.49 µM (active) | 18.8 µM (active) | 18.8 µM (active) |  | inactive | 13.3 µM (active) |  |  |  | 
18 | OC1(c2ccc(Cl)c(C(F)(F)F)c2)CCN(CCCC(c2ccc(F)cc2)c2ccc(F)cc2)CC1 | 15.1 µM (active) | 4.22 µM (active) | 7.5 µM (active) | 19 µM (active) | inactive |  |  |  |  | 
19 | CC1=C(/C=C/C(C)=C/C=C/C(C)=C/C=O)C(C)(C)CCC1 | 24.4 µM (active) | 13.6 µM (active) | 9.63 µM (active) | 21.8 µM (active) |  |  |  |  |  | 
20 | Nc1c(Cl)cc(Cl)cc1Cl | inactive | inactive |  |  | inactive | inactive |  |  |  | 
21 | CC(C)(C)C(=O)OCOC(=O)[C@@H]1N2C(=O)[C@@H](NC(=O)[C@H](N)c3ccccc3)[C@H]2SC1(C)C | inactive | inactive |  |  | inactive | inactive |  |  |  | 
22 | CC[C@@]1(O)C(=O)OCc2c1cc1n(c2=O)Cc2cc3c(CN(C)C)c(O)ccc3nc2-1 | inactive | 1.33 µM (active) |  |  |  | 0.841 µM (active) |  |  |  | 
23 | [Cl][Bi]([Cl])([c]1ccccc1)([c]1ccccc1)[c]1ccccc1 | 48.7 µM (active) | 1.36 µM (active) | 2.16 µM (active) |  | 27.1 µM (active) |  |  | inactive |  | 13.6 µM (active)
24 | Cc1ccc2oc(CN(Cc3ccccc3)C(=O)Nc3c(F)cc(F)cc3F)c(-c3ccc(Cl)cc3)c2c1 | inactive | 18.7 µM (active) | 13.3 µM (active) |  | inactive |  |  |  |  | 
25 | O=c1cc(-c2ccc(O)cc2)oc2cc(O)cc(O)c12 | 49 µM (active) | 27.3 µM (active) | 69.5 µM (active) and 27.3 µM (active) | inactive | inactive |  |  |  |  | 
